In PubChem BioAssay (Tox21):
Records with an inconclusive call do not appear. Entries that show only a call come without a potency. Unmarked numbers belong to inactive results. Calls of active or inactive are those of the source. Unless noted, calls follow the shape of the dose curve; as a rule, active = well fitted curve in the direction sought with a large enough effect in the repeat runs; inconclusive = weak or mixed curves; inactive = no such curve, though single readings can be large; an effect the other way counts as inactive or inconclusive.

Columns and labels:
[1] = qHTS assay to identify small molecule antagonists of the estrogen related receptor (ERR) signaling pathway - cell viability counter screen (AID 1224818);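 also: series mostly up to about 46 µM; viability measured after 17.5 h of compound exposure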
Method in brief: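 Quantitative high-throughput viability counter screen in ERR cells. Compounds (DMSO) incubated 17.5 h at 37 C; read-out was CellTiter-Fluor fluorescence.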

[2] = qHTS assay to identify small molecule antagonists of the estrogen related receptor (ERR) signaling pathway (AID 1224819; also: nearly all actives have a fitted effect of over 50% in size; also: potency is read from the fitted curve at half-maximal effect)
Method in brief: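 ERR reporter cell line (NTP) plated at 2,000 cells/well, settled 6 h at 37C/5% CO2, then exposed to LOPAC compounds for 18 h at 37C. One-Glo luciferase luminescence read after 30 min at room temperature.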

[3] = qHTS assay to identify small molecule agonists of the estrogen related receptor (ERR) signaling pathway (AID 1224820)
Method in brief: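 Luminescence readout (One-Glo, 30 min RT) from NTP-supplied ERR cell line exposed to compounds for 18 h at 37 C. Cells seeded 2,000 per well and pre-incubated 6 h before pin-tool compound transfer.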

[4] = test system: estrogen-related receptor alpha (ERRalpha) with PGC-1alpha coactivator, human; assay: qHTS assay to identify small molecule antagonists of the estrogen related receptor signaling pathway with the pleiotropic PPARgamma coactivator (PGC) (AID 1224821; calls by dose curve; also: nearly all actives have a fitted effect of over 50% in size; also: potency is read from the fitted curve at half-maximal effect)
Method in brief: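 PGC/ERR reporter cells; 6 h pre-incubation 37 C/5% CO2; pin-tool compound in DMSO, 18 h 37 C; One-Glo added, 30 min RT; luminescence read. qHTS antagonist mode.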

[5] = qHTS assay to identify small molecule agonists of the estrogen related receptor signaling pathway with the pleiotropic PPARgamma coactivator (PGC) (AID 1224823)
Method in brief: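 Luminescence readout (One-Glo, 30 min RT) from PGC/ERR cell line treated 18 h at 37 C with pin-tool-delivered DMSO compound solutions; cells plated 6 h before dosing. Quantitative HTS format.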

[6] = qHTS assay to identify small molecule antagonists of the estrogen related receptor signaling pathway with the pleiotropic PPARgamma coactivator (PGC) cell viability counter screen (AID 1224822; also: series mostly up to about 46 µM)
Method in brief: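 Cytotoxicity in the PGC/ERR cell line is assessed with CellTiter-Fluor, read as fluorescence intensity 30 min after reagent addition, following 17.5 h compound treatment at 37 C.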

| Structure (SMILES) | Potency [1] | Potency [2] | Potency [3] | Potency [4] | Potency [5] | Potency [6] |
| --- | --- | --- | --- | --- | --- | --- |
| c1ccc2sc(C3(N4CCCCC4)CCCCC3)cc2c1 | inactive | inactive | inactive | inactive | inactive |  |
| C[C@@H]1O[C@@H](O[C@H]2C[C@@H](O)[C@]3(CO)[C@@H]4C(CC[C@]3(O)C2)[C@@]2(O)CC[C@H]([C@@H]3COC(=O)C3)[C@@]2(C)C[C@H]4O)[C@H](O)[C@H](O)[C@H]1O (some centres not stated) | inactive | 1190 nM (active) | inactive | 3480 nM (active) | inactive |  |
| COC(=O)[C@@H](N)CCCN=C(N)N[N+](=O)[O-] | inactive |  |  |  |  | inactive |
